Measured values from PubChem BioAssay AID1430 (University of Pittsburgh Molecular Library Screening Center, 2008).
Hit rate of the full screen: of about 220,000 compounds, about 240 (0.11%) were called active. Many of the other results were omitted from the sample, so actives are more common in it than they were. Unmarked numbers belong to inactive results.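 How the source made its calls: active means inhibition of 50% or more in the single-dose primary screen; inactive means inhibition below 50%.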

Test system: hexokinase 1 [Trypanosoma brucei]
Assay: TbHK1 enzyme activity blockers – biochemical, G6PDH-coupled NADH absorbance, MLSCN library, primary screen (AID 1430)
Details: recombinant TbHK1, G6PDH-coupled NADH A340; at 10 µM; hits give high values

SMILES | inhibition
Cc1nnsc1S(=O)(=O)Cc1ccccc1Cl | 5.71%
O=C(Nc1cccc2c1N(C(=O)c1ccco1)CCC2)c1ccco1 | -6.72%
N#C/C(C(=S)Nc1ccccc1)=C1/NN=C(N2CCOCC2)N1c1ccccc1 | -22%
O=C(NC(=S)Nc1cc(C(F)(F)F)ccc1N1CCOCC1)c1ccc(-c2cccc(Cl)c2)o1 | -33.5%
COCCNC(=S)N/N=C/c1c(C)[nH]c2ccccc12 | -58.6%
Nc1nnnn1/N=C/c1cc([N+](=O)[O-])ccc1O | -31.3%
COC(=O)c1ccc(NC(=S)NN2CCOCC2)cc1 | 0.284%
O=C(Nc1ccccc1)c1cc2ccccc2[nH]1 | -8.21%
CC/C(=N\NC(=S)NC(C)C)c1ccc(OC(F)F)cc1 | 10.1%
CC(=O)c1ccc(S(=O)(=O)Nc2ccc(C(=O)NCC(c3ccccc3)N(C)C)cc2)cc1 (stereo not given) | -5.8%
CCC(CC)C(=O)N1CCN(c2cccc(C)c2C)CC1 | -4.04%
O=C1C(=O)N(c2ccccc2)c2ccccc21 | -11.4%
CC1CC(C)CN(S(=O)(=O)c2ccc(C(=O)NN3CCOCC3)cc2)C1 (stereo not given) | -4.58%
COc1ccc(C(C#N)Nc2ccccc2C)cc1 (stereo not given) | 4.57%
O=C(CCc1[nH]c2ccccc2c1Sc1ccccc1)N(CCO)CCO | 19.8%
C=C(C)C(=O)Nc1cccc(C2=NOC3(C2)C[C@H](C(N)=O)N(C(=O)C(c2ccccc2)c2ccccc2)C3)c1 (stereo not given in full) | 7.7%
O=C(OCC(=O)N1CCOCC1)c1ccc(N2CCOCC2)c([N+](=O)[O-])c1 | -6.48%
Cc1ccc(CSc2nc3[nH]ncc3c(=O)[nH]2)cc1 | -4.89%
Cc1c(C(N)=O)sc2ncn(CCOc3ccccc3)c(=O)c12 | -3.42%
O=C(CN1C(=O)C2C3C=CC(C3)C2C1=O)NCC1COc2ccccc2O1 (stereo not given) | -4.57%
CC1(C)CC(=O)C=C(NCCN2CCNCC2)C1 | -12.2%
CCOc1cnc(-c2c(-c3ccccc3Cl)noc2C)o1 | -3.33%
COc1ccc(/C=N/NS(=O)(=O)c2ccc(NC(C)=O)cc2)cc1 | -17.4%

SMILES | inhibition
O=C(COC(=O)/C=C/c1cn(-c2ccccc2)nc1-c1cccnc1)Nc1ccc(Cl)cc1Cl | -3.93%
Cc1ccc(SC(C)C(=O)NCc2ccc(F)cc2)cc1 (stereo not given) | 4.64%
Cc1cc2nc(SCCN3CCOCC3)[nH]c2cc1C | 2.94%
Cc1ccc(NC(=O)Nc2cc(-c3ccccc3)nn2C)cc1Cl | -21.8%
CCCN1CNC(=S)N(CCc2ccccc2)C1 | -4.25%
O=C1/C(=C\Nc2ccccc2)CCN1c1ncccn1 | -65.9%
O=C(Oc1ccccc1Cl)c1ccc(N2CCOCC2)c([N+](=O)[O-])c1 | -7.89%
COc1cc(NC(=O)COC(=O)c2cnc(C)cn2)c(C)cc1[N+](=O)[O-] | -6.37%
Cc1ccc(C2=N/C(=C\c3ccc(OS(=O)(=O)c4ccc(C)cc4)cc3)C(=O)O2)cc1 | 2.44%
CCOC(=O)CSC1=N/C(=C/c2ccc(-n3cncn3)cc2)C(=O)N1C(C)=O | -7.02%
Cc1cc(=O)oc(C)c1C(=O)NC1CC(C)(C)NC(C)(C)C1 | -4.42%
CC(=O)NC(Cc1ccc(F)c(F)c1)C(=O)NC1CCN(c2nnnn2-c2ccccc2)CC1 (stereo not given) | -4.26%
COc1ccc(NC(=O)c2cc3nc(-c4ccccc4)cc(C)n3n2)cc1OC | -16.7%
O=C(NCCc1ccccc1)C1CCC(Cn2c(=O)c3ccccc3n(Cc3cccnc3)c2=O)CC1 (stereo not given) | -9.56%
Cc1cc(Cl)ccc1OCCCC(=O)NCc1ccncc1 | 3.38%
CC12C(=O)N(c3ccccc3)C(=O)C1C(c1ccccc1)N1CCCN12 (stereo not given) | -4.21%
Cc1ccc2[nH]c(C)c(CCNC(=O)NC3CCCCC3)c2c1 | -1.75%
O=C(Nc1ccc(S(=O)(=O)N2CCOCC2)cc1)c1ccc2ncsc2c1 | -11%
Cc1nc2nc[nH]n2c(=O)c1C/C=C/c1ccccc1 | -2.13%
CCOC(=O)c1ccc(NNC(C)=O)c([N+](=O)[O-])c1 | -2.98%
NC(=O)c1ccccc1N=Cc1ccc2ccccc2c1 | 27.1%
CCC(C)Cn1c(O)cc2nn(-c3nc4ccccc4s3)c(=O)c-2c1C (stereo not given) | -9.68%
COC(=O)CN1C(=O)N/C(=C/c2ccc(OC)c(C)c2OC)C1=O | -28.4%

SMILES | inhibition
C=CCN1C=C2C(=O)C(C)(OC(=O)CCc3ccccc3)C(=O)C=C2C=C1c1ccc(C#N)cc1 (stereo not given) | -9.51%
O=C(c1ccc(N2CCOCC2)c([N+](=O)[O-])c1)N1CCN(S(=O)(=O)c2cccs2)CC1 | -0.582%
Fc1ccc(/C=N/Nc2nc(-c3cccnc3)nc3ccccc23)cc1 | -55.8%
Cc1nc(-c2ccc(Cl)cc2)sc1C(=O)NN | -13%
CC(=O)Nc1ccc(Nc2c([N+](=O)[O-])cc(S(C)(=O)=O)cc2[N+](=O)[O-])cc1 | -2.68%
COC(=O)NNC(=O)C1CCC(C)CC1 (stereo not given) | -0.712%
Cc1cccc(NC(=S)N2CCC(O)CC2)c1C | 5.41%
O=C(NNC(=O)c1csc(-c2cccnc2)n1)Nc1ccc(Cl)cc1 | 1.85%
Cc1cc(C(=O)N/N=C/c2cc([N+](=O)[O-])cc(C)c2O)n[nH]1 | 1.39%
COC(=O)C1CCN(CC(N)=O)CC1 | 60.6% (active)
CCOC(=O)C1(c2ccccc2)NC(c2ccc(N(C)C)cc2)C2C(=O)N(C)C(=O)C21 (stereo not given) | -3.65%
S=C(NCc1ccc2c(c1)OCO2)NCc1ccco1 | -4.45%
Cc1ccc(/C=C/C(=O)Nc2ccc([N+](=O)[O-])c(NC(=O)/C=C/c3ccc(C)o3)c2)o1 | -13.6%
S=c1nccc(-c2cc(Cl)sc2Cl)[nH]1 | -7.08%
CCc1ccc(NC2Nc3cc(C)nn3S2)cc1 (stereo not given) | -2.97%
CSc1nnnn1-c1c(C)cc(C)cc1C | -0.934%
Cc1nn(-c2ccccc2)c(=O)c2noc(C)c12 | -6.64%
COc1ccc(CN(C)Cc2nc3cc(OC)c(OC)cc3c(=O)[nH]2)c(OC)c1 | 1.93%
Cc1ccc(Cl)c(OCC(=O)NN2CCN(C)CC2)c1 | -3.39%
COc1cc(/C=C2\SC(=S)N(Nc3ncc(C(F)(F)F)cc3Cl)C2=O)cc(OC)c1OC | -3.09%
CCOC(=O)C1(Cc2ccc(Cl)cc2)CCN(C(=O)C2=NNC(=O)CC2)CC1 | -7.3%
CC(=O)O[C@]1(C(C)=O)CC[C@H]2[C@@H]3C=C(C)C4=CC(=O)CC[C@]4(C)[C@H]3CC[C@@]21C | -3.98%
COc1ccc(C(=O)NC2(C(F)(F)F)NC(=O)N(CCCc3ccccc3)C2=O)c(OC)c1OC (stereo not given) | -4.23%

SMILES | inhibition
O=C(O)C(c1ccccc1)C1(O)CCCCC1 (stereo not given) | -7.32%
COC(=O)c1ccc(/C=N/OCC(=O)Nc2cc(F)ccc2F)cc1 | -4.64%
Cc1ccccc1NC(=S)N(CCCN1CCOCC1)Cc1cccs1 | 25.4%
COc1cccc(/C=N/Nc2cc(C)nc(-c3ccccc3O)n2)c1O | -40%
Cc1ccc(SC(=O)COc2ccc(C)c(C)c2)cc1 | 7.35%
Cc1ccc(Oc2nc(-c3ccccn3)nc3ccccc23)cc1 | -12.7%
CC1(C)CC(=O)C=C(NCCCN2CCCC2=O)C1 | 0.498%
COc1ccc(C(C(=O)NC(C)(C)C)N(C(=O)Cn2nnc3ccccc32)c2ccc(C(C)=O)cc2)cc1O (stereo not given) | -2.52%
CC(C)(C)NC(=O)NCc1ccco1 | 3.59%
C[n+]1ccccc1C1CCCC/C1=N\Nc1ccc([N+](=O)[O-])cc1[N+](=O)[O-] (stereo not given) | -18.3%
Cc1ccc(C)c(Cn2nnc3c(=O)[nH]c(C(=O)Nc4ccc(F)cc4)nc32)c1 | 1.66%
COc1cccc(/C=N/Nc2ncc(C(F)(F)F)cc2Cl)c1O | 73.5% (active)
COc1ccc(CCNC(=O)CN(c2ccccc2)S(C)(=O)=O)cc1 | 2.74%
CC(C)(C)c1ccc(C(=O)NCc2nnc(SCC(=O)N3CCCc4ccccc43)n2-c2ccccc2)cc1 | -3.07%
O=C(O)COc1ccc(/C=N/O)cc1Br | 6.57%
COc1ccc(CC(=O)NCc2nnc(SCC(=O)Nc3nccs3)n2C)cc1 | -2.5%
C/C(=N/Nc1ccc(Cl)cc1)c1cnnc(-c2ccccc2)n1 | -3.6%
CN(C)CCCO/N=C(\c1ccccc1)c1ccncc1 | -6.34%
O=C1CC(c2cccc(Cl)c2)CC(O)=C1C=Nc1ccccc1 (stereo not given) | -3.36%
O=C(CCN1C(=O)C2C3C=CC(C3)C2C1=O)Nc1ccccc1F (stereo not given) | -3.82%
Cc1ccccc1C(=O)NNC(=O)CN1C(=O)c2ccccc2C1=O | 0.726%
